According to PubChem BioAssay (NCATS):
Results filed as inconclusive are left out. Where a call stands in place of a potency, no number is given. The source made the active and inactive calls. Calls come from the whole dose curve; as a rule, active = well fitted curve in the direction sought with a large enough effect; inconclusive = small, poorly fitted or top-dose-only effect, or another doubt; inactive = no such curve, though single readings can be large; an effect the other way counts as inactive or inconclusive.

Legend:
[1] = target: Glutathione peroxidase 1 (Homo sapiens) (UniProt P07203); test: Primary qHTS Assay for Inhibitors of Recombinant Selenoprotein Glutathione Peroxidase 1 (GPX1) (AID 1845191); conditions: recombinant GPX1, GR-coupled NADPH fluorescence, 15 min; series mostly up to 48.8 µM; note: nearly all actives have a fitted effect of over 65% in size
Procedure, shortened: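 NADPH consumption tracked by fluorescence at 340/450 nm between t=0 and t=15 min, room temperature. Final mix: 10 nM GPX1, 100 nM glutathione reductase, 1 mM GSH, 0.5 mM NADPH, 0.5 mM cumene hydroperoxide, 0.01% BSA; 30 min compound–enzyme preincubation.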

[2] = target: Phospholipid hydroperoxide glutathione peroxidase GPX4 (Homo sapiens) (UniProt P36969); test: Primary qHTS Assay for Inhibitors of Recombinant Selenoprotein Glutathione Peroxidase 4 (GPX4) (AID 1845192); conditions: recombinant GPX4, GR-coupled NADPH fluorescence, 15 min; series mostly up to 50 µM; note: nearly all actives have a fitted effect of over 65% in size
Procedure, shortened: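 NADPH consumption followed by fluorescence at 340/450 nm, t=0 and after 15 min at room temperature. Reaction started with cumene hydroperoxide (0.5 mM final) after 30 min compound–GPX4 preincubation; final 200 nM GPX4, 100 nM GR, 1 mM GSH, 0.5 mM NADPH.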

[3] = target: Luciferin 4-monooxygenase (Photinus pyralis) (UniProt P08659); test: Primary firefly luciferase (FLuc) qHTS assay for identification of artifact compounds. (AID 1845220); conditions: purified firefly luciferase, luminescence, 5 min; series mostly up to 54.1 µM; note: nearly all actives have a fitted effect of over 60% in size
Procedure, shortened: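 FLuc 10 nM; luciferin 10 uM; ATP 10 uM; Tris-acetate pH 7.6, Mg-acetate 10 mM; 15 min RT preincubation; 5 min reaction; luminescence.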

[4] = Primary fluorescence-based thiol-reactive (MSTI) qHTS assay for identification of artifact compounds. (AID 1845221); conditions: MSTI thiol-reactivity probe, 1 h; series mostly up to 53.8 µM; note: nearly all actives have a fitted effect of over 65% in size; note: potency is the fitted concentration of half-maximal effect
Procedure, shortened: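 Reactivity toward the thiol probe MSTI (4 uM) is scored by fluorescence at Ex/Em 525/598 nm after 1 h at room temperature. Acetyl-MSTI and MSTI define the activity scale.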

[5] = tested on: Nanoluciferase (engineered Oplophorus gracilirostris luciferase); test: Primary Nanoluciferase (NLuc) qHTS assay for identification of artifact compounds. (AID 1845222); conditions: NLuc-conditioned medium, Nano-Glo luminescence, 5 min; series mostly up to 54.1 µM;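 note: NLuc secreted into diluted conditioned medium of S16 cells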
Procedure, shortened: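 NLuc from S16 cell medium (1:55) plus test compounds, 15 min, room temperature. Luminescence after Nano-Glo (1:100) addition, 5 min.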

[6] = Primary redox qHTS assay for identification of artifact compounds. (AID 1845223); conditions: Amplex Red/HRP redox cycling with DTT, fluorescence; series mostly up to 53.8 µM
Procedure, shortened: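 Redox-cycling detection via DTT (250 uM final) oxidation coupled to Amplex Red (25 uM)/HRP (250 mU/mL) in HBSS. 15 min preincubation plus 30 min after DTT, room temperature. Ex/Em 525/598 nm; 4-parameter Hill fit against DMSO and 10 uM DA3003.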

Phospholipid hydroperoxide glutathione peroxidase GPX4 (Homo sapiens), sequence (P36969 whole entry, looked up): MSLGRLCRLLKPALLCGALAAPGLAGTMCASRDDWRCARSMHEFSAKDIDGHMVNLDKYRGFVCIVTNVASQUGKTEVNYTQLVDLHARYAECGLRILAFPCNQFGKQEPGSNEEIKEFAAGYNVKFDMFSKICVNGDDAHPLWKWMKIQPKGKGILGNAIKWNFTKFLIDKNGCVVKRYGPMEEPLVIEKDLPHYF
Glutathione peroxidase 1 (Homo sapiens), sequence (P07203 whole entry, looked up): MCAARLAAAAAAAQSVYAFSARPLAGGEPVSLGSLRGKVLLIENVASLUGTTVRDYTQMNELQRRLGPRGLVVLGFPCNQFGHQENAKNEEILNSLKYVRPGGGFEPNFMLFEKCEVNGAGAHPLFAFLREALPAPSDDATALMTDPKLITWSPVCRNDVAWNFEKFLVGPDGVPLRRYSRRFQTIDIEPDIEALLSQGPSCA

Row | Compound | Potency [1] | Potency [2] | Potency [3] | Potency [4] | Potency [5] | Potency [6]
1 | CCC(C)C(=O)OC1C(C)C2(O)C(C=C(CO)CC3(O)C(=O)C(C)=CC32)C2C(C)(C)C12OC(=O)C(C)C (stereo not given) | inactive | inactive | inactive | inactive | inactive | inactive
2 | O=[N+]([O-])c1cn2c(n1)OC[C@@H](OCc1ccc(-c3ccc(OC(F)(F)F)cc3)nc1)C2 | inactive | inactive | inactive | inactive | inactive | inactive
3 | Fc1ccc(-c2nc(-c3c(F)cccc3F)[nH]c2-c2ccncc2)cc1 | inactive | inactive | inactive | inactive | inactive | inactive
4 | C=C1C(=O)O[C@@H]2[C@H]1CC[C@H](C)[C@]1(CCC(=O)O1)C2(C)O (stereo not given in full) | inactive | inactive | inactive | inactive | inactive | inactive
5 | C=C1C(=O)OC2CC(C)=C(C(C)CCCOC(C)=O)C(OC(=O)CC(C)CC)C12 (stereo not given) | inactive | inactive | inactive | inactive | inactive | inactive
6 | CCN1CCN(Cc2ccc(NC(=O)c3ccc(C)c(Oc4ncnc5[nH]c(C)cc45)c3)cc2C(F)(F)F)CC1 | inactive | inactive | inactive | inactive | inactive | inactive
7 | C/C=C(\C)C(=O)O[C@@H]1[C@@H](C)[C@]2(O)[C@@H]3C=C(C)C(=O)[C@H]3CC(CO)=C[C@H]2C2C(C)(C)[C@@]21OC(=O)C(C)CC (stereo not given in full) | inactive | inactive | inactive | inactive | inactive | inactive
8 | N#CC(CCCN1CCN(/N=C/c2cccnc2)CC1)(c1ccccc1)c1ccccc1 | inactive | inactive | inactive | inactive | inactive | inactive
9 | CCN1CCN(Cc2ccc(NC(=O)c3ccc(C)c(Oc4ccnc5[nH]ccc45)c3)cc2C(F)(F)F)CC1 | inactive | inactive | inactive | inactive | inactive | inactive
10 | COC(=O)c1ccc(N2CCN(C)CC2)c(NC(=O)c2cccc(OC)c2)c1 | inactive | inactive | inactive | inactive | inactive | inactive
11 | FC(F)(F)c1ccc(/C=C/c2nc(COc3ccc(CCCCn4ccnn4)cc3)co2)cc1 | inactive | inactive | inactive | inactive | inactive | inactive
12 | Cc1nc(C(=O)N2CCC[C@H]2Cc2nnc(-c3ccccc3)o2)c(-c2ccccc2F)s1 | inactive | inactive | inactive | inactive | inactive | inactive
13 | COC1CC(=O)C23C(=O)NC(CC(C)C)C2C(C)C(C)=CC3/C=C(\C)CCCC1O (stereo not given) | inactive | inactive | inactive | inactive | inactive | inactive
14 | COC(=O)CC(O)CC(O)/C=C/c1c(C)ccc2c1C(OC(C)=O)CC(C)C2 (stereo not given) | inactive | inactive | inactive | inactive | inactive | inactive
15 | O=c1[nH]c2ccc(C#CCN3CCC(Cc4ccccc4)CC3)cc2[nH]1 | inactive | inactive | inactive | inactive | inactive | inactive
16 | Nc1cccc(CNC(=O)c2ccc(Oc3ccc(OCc4cccc(F)c4)cc3)nc2)c1 | inactive | inactive | inactive | inactive | inactive | inactive
17 | CC(C)=CCCC1(C)C2CCC1(C)C(O)C2 (stereo not given) | inactive | inactive | inactive | 29.9 µM (active) | inactive | inactive
18 | Cc1ccc(-c2ncccn2)c(C(=O)N2C[C@H](COc3ccc(F)cn3)CC[C@H]2C)c1 | inactive | inactive | inactive | inactive | inactive | inactive
19 | COc1ccc(S(=O)(=O)n2cnc3cc(C)c(C)cc32)cc1 | inactive | inactive | inactive | inactive | inactive | inactive
20 | CC(C)c1cc(-c2ccc(F)c3ccccc23)nc(N)n1 | inactive | inactive | inactive | inactive | inactive | inactive
21 | COc1ccc(C2(CNC(=O)c3ccc(NC(=O)c4ccco4)cc3)CCOCC2)cc1 | inactive | inactive | inactive | inactive | inactive | inactive
22 | O=C(NCCCN1CCC2(CC1)OCc1ccccc12)[C@H]1CCCN1Cc1ccccc1 | inactive | inactive | inactive | inactive | inactive | inactive
23 | CCCC1(CCC)CCC2(CCN(CCCN(CC)CC)C2)CC1 | inactive | inactive | inactive | inactive | inactive | inactive
24 | C=C1C(=O)OC2/C=C(\COC(C)=O)CC/C=C(\C=O)CC(OC(=O)CC(C)C)C12 (stereo not given) | inactive | inactive | inactive | inactive | inactive | inactive
25 | CCCCNc1ncc2c(-c3ccc(S(=O)(=O)N4CCOCC4)cc3)nn(C3CCC(O)CC3)c2n1 (stereo not given) | inactive | inactive | inactive | inactive | inactive | inactive
